The text below walks through data of PubChem BioAssay (NCI).

Among the test systems are HCT-15 colon; HT29 colon; SNB-19 CNS; U251 CNS; PC-3 prostate; SK-MEL-5 melanoma; UACC-62 melanoma; LOX IMVI melanoma; SK-MEL-28 melanoma; SK-MEL-2 melanoma; EKVX NSCLC; SN12C renal; UO-31 renal; TK-10 renal; ACHN renal; CAKI-1 renal; A498 renal; CCRF-CEM leukemia; MOLT-4 leukemia; SNB-75 CNS.
Common to all, as to assay: NCI-60 one-dose screen, 48 h (100 = growth as untreated, 0 = no growth, -100 = all killed)
What all share (settings): 10 µM

About 83,000 compounds went through this panel and 20% of them were active in at least one assay; those are over-represented in the sample as a whole.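 Single-dose data. Exposure time 48 hours. Values below 10 considered active.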 A number with no mark means an inactive call. Calls of active or inactive are those of the source.

As for `Cc1ccc2nc(COc3ccc(C(=O)NNC(=S)NC(=O)c4ccccc4)cc3)[nH]c2c1`, the growth in the test with HCT-15 colon was 14.9%; with HT29 colon, 43.6%; in the test with SNB-19 CNS it was 52.4%; in the test with U251 CNS, 43.3%; in the test on PC-3 prostate, 50.2%; in the test with SK-MEL-5 melanoma it was 46.1%. For the same molecule, the growth is 51.9% with UACC-62 melanoma; 34% in the test on LOX IMVI melanoma; 55.6% in the test with SK-MEL-28 melanoma; 68.9% in the test with SK-MEL-2 melanoma; 51.6% in the test with EKVX NSCLC; 58.1% in the test with SN12C renal. The growth in the test on UO-31 renal was 18.6%; in the test with TK-10 renal it was 67.8%; in the test with ACHN renal, 23.6%; with CAKI-1 renal it was 26.8%; in the test with A498 renal it was 97.3%; in the test on CCRF-CEM leukemia it was 51.5%. The growth with MOLT-4 leukemia is 52.6%.

For the molecule `NC(=Nc1ccc(OCCCCCCCCn2ccnn2)cc1)c1ccccc1`, the growth is 15.8% with HCT-15 colon; 61.2% in the test with SNB-75 CNS; 41.7% in the test on SNB-19 CNS; 12.2% in the test on U251 CNS; 35.8% in the test with PC-3 prostate; 41.8% in the test on UACC-62 melanoma. Further, the growth in the test on LOX IMVI melanoma is 26.6%; with SK-MEL-28 melanoma, 49.2%; in the test with SK-MEL-2 melanoma it was 14.8%; with EKVX NSCLC, 42.7%; in the test with SN12C renal it was 32.3%; in the test on UO-31 renal, 40.7%. Further, the growth in the test on TK-10 renal is 70.9%; with ACHN renal, 34.4%; in the test on CAKI-1 renal, 37.9%; in the test with A498 renal it was 98.1%; in the test on CCRF-CEM leukemia it was 15.6%.

In the case of `CN1CCN(Cc2ccc(NC(=O)c3cncc(C#Cc4cnc5ccc(N[C@@H]6CCOC6)nn45)c3)cc2C(F)(F)F)CC1`, the growth with HCT-15 colon is -85.6% (active); in the test on HT29 colon, -44.4% (active); in the test with SNB-19 CNS it was -100% (active); in the test on U251 CNS it was -82.3% (active); with PC-3 prostate, -46.9% (active); in the test with SK-MEL-5 melanoma, -100% (active). The growth with UACC-62 melanoma is -90% (active); in the test on LOX IMVI melanoma, -100% (active); in the test with SK-MEL-28 melanoma, -95.3% (active); in the test with SK-MEL-2 melanoma it was -94.3% (active); with EKVX NSCLC, -99.6% (active); with SN12C renal it was -98.6% (active). Further, the growth with UO-31 renal was -98.6% (active); in the test with TK-10 renal, -82.2% (active); in the test on ACHN renal it was -100% (active); in the test on CAKI-1 renal, -98.1% (active); in the test with A498 renal, -97.6% (active); in the test on CCRF-CEM leukemia, -4.84% (active). The growth in the test on MOLT-4 leukemia is -19% (active).

For `O=C(NCCCCCCCCCC[P+](c1ccccc1)(c1ccccc1)c1ccccc1)c1ccc(-n2nc(-c3ccccc3O)nc2-c2ccccc2O)cc1`, the growth in the test with HCT-15 colon is -90.4% (active); with HT29 colon it was -72.9% (active); in the test with SNB-19 CNS, -93.9% (active); in the test on PC-3 prostate, -48.3% (active); with SK-MEL-5 melanoma it was -100% (active); with UACC-62 melanoma, -88.9% (active). The growth in the test on LOX IMVI melanoma is -96.9% (active); with SK-MEL-28 melanoma, -93.8% (active); in the test with SK-MEL-2 melanoma it was -79.6% (active); with EKVX NSCLC, -90% (active); in the test with SN12C renal, -76.4% (active); with TK-10 renal, -91.1% (active). Besides, the growth with ACHN renal is -98.6% (active); in the test with CAKI-1 renal, -68.5% (active); in the test on A498 renal, -75.1% (active); in the test with CCRF-CEM leukemia, 4.27% (active); in the test on MOLT-4 leukemia, -10.4% (active).

As for `CCCCCCCCCCCCCCCCCCCC(=O)NCCc1c[nH]c2ccc(OC(=O)NOCCOCCOCCOCCOCCOCCOCCOCCOCCOCCOCCOCCOCCOCCOCCOCCOCCOCCOCCOCCOCCOCCOC)cc12`, the growth in the test on HCT-15 colon is 77.7%; with HT29 colon it was -71.8% (active); with SNB-19 CNS it was 22.3%; in the test on U251 CNS, -16.8% (active); in the test with PC-3 prostate it was 6.43% (active); with SK-MEL-5 melanoma, -16.3% (active). Moreover, the growth was -90.7% (active) in the test on LOX IMVI melanoma; -2.99% (active) in the test with SK-MEL-28 melanoma; -68.5% (active) in the test with SK-MEL-2 melanoma; 35.6% with EKVX NSCLC; -17.4% (active) in the test with SN12C renal; 61.8% in the test on UO-31 renal. For the same molecule, the growth in the test on TK-10 renal is 51.2%; in the test with ACHN renal, 40.7%; in the test with CAKI-1 renal, 7.27% (active); in the test on A498 renal, 63.1%; with MOLT-4 leukemia it was -11.7% (active).

For the molecule `CC(=O)Nc1nc(-c2ccc(N3CCN(C)CC3)c(NS(=O)(=O)c3ccc(C(F)(F)F)cc3)c2)cs1`, the growth was -18.7% (active) with HT29 colon; 1.07% (active) in the test on SNB-75 CNS; 45.6% in the test on SNB-19 CNS; 23.1% in the test on U251 CNS; 30.3% with PC-3 prostate; 7.11% (active) in the test with SK-MEL-5 melanoma. In addition, the growth was 6.26% (active) in the test on UACC-62 melanoma; -85.4% (active) in the test with LOX IMVI melanoma; 5.39% (active) in the test with SK-MEL-28 melanoma; 7.74% (active) in the test on SK-MEL-2 melanoma; 72.2% with EKVX NSCLC; 13.7% with SN12C renal. For the same molecule, the growth with UO-31 renal was 24.9%; in the test with TK-10 renal, 10.8%; in the test on ACHN renal, 5.92% (active); in the test on CAKI-1 renal, 13.5%; with A498 renal, 52.3%; in the test with CCRF-CEM leukemia, -13.4% (active).

Regarding `O=C(NO)c1ccc(Cn2ccc3c(NCc4ccccc4)ncnc32)cc1`, the growth in the test with HCT-15 colon was -16.7% (active); in the test with HT29 colon it was 0.726% (active); in the test with SNB-19 CNS it was -7.76% (active); with U251 CNS, -34% (active); with PC-3 prostate it was 7.14% (active); with SK-MEL-5 melanoma it was -75% (active). For the same molecule, the growth in the test with UACC-62 melanoma is -43.3% (active); in the test with LOX IMVI melanoma, -99.6% (active); with SK-MEL-28 melanoma, 0.239% (active); with SK-MEL-2 melanoma, -2.65% (active); in the test on EKVX NSCLC, 21.4%; with SN12C renal, 13.9%. Further, the growth in the test with UO-31 renal is 4.26% (active); with TK-10 renal it was -7.3% (active); with ACHN renal, 0.241% (active); with CAKI-1 renal, 2.72% (active); in the test on A498 renal, -20.1% (active); with CCRF-CEM leukemia it was 8.45% (active). Besides, the growth in the test with MOLT-4 leukemia was 3.81% (active).

On to `O=C1CCC(N2Cc3c(NCc4ccc(-c5ccccc5)cc4)cccc3C2=O)C(=O)N1` (stereo not drawn), for which the growth in the test on HCT-15 colon is 36.4%; in the test on HT29 colon it was 109%; with SNB-19 CNS, 56.2%; in the test on U251 CNS, 49.6%; in the test on PC-3 prostate, 50.4%; in the test with SK-MEL-5 melanoma, 67.3%. Further, the growth was 75.5% in the test on UACC-62 melanoma; 80.5% in the test on LOX IMVI melanoma; 91.4% in the test on SK-MEL-28 melanoma; 101% in the test with SK-MEL-2 melanoma; 84.2% in the test on EKVX NSCLC; 73.8% with SN12C renal. The growth was 45.3% in the test on UO-31 renal; 79.1% with TK-10 renal; 73.2% in the test on ACHN renal; 82.8% in the test on CAKI-1 renal; 70.5% with A498 renal; 19.9% in the test on CCRF-CEM leukemia. For the same molecule, in the test with MOLT-4 leukemia, the growth was 13.4%.

Consider `Cc1ccc(C(C)C)cc1NC(=O)c1ccccc1N(C)C`, for which the growth in the test on HT29 colon is 74.6%; with SNB-75 CNS it was 112%; in the test on SNB-19 CNS, 93%; in the test on U251 CNS, 87.6%; in the test on PC-3 prostate it was 73.7%; with SK-MEL-5 melanoma, 86.8%. Besides, the growth with UACC-62 melanoma was 63.1%; in the test on LOX IMVI melanoma it was 86.8%; with SK-MEL-28 melanoma, 92.9%; in the test with SK-MEL-2 melanoma it was 86.8%; with EKVX NSCLC, 81.1%; in the test with SN12C renal, 88.1%. Besides, the growth is 76.4% in the test on UO-31 renal; 90.2% in the test on TK-10 renal; 88.4% in the test on ACHN renal; 70.6% in the test with CAKI-1 renal; 100% with A498 renal; 80.1% with CCRF-CEM leukemia.
